PI5P4K alpha inh: PI5P4K alpha (human) kinase inhibition | P48426 | PI5P4Kalpha enzyme, ADP-Glo luminescence, 60 min; hits give low values | max response, % | 330,000 tested, 1.2% active | AID 652105; active = max response of -50% or lower; inconclusive = between -30% and -50%; inactive = -30% or higher; note: value at the top dose of about 77 µM; % is set by controls: 0 for no effect and ±100 for the full control effect
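ADP-Glo luminescence end-point after a 60 min room-temperature kinase reaction. PI5P4Kalpha and substrate in HEPES pH 7.4 buffer with EGTA, 0.1% CHAPS and 5% DMSO; ATP at 5 microM final.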
BAZ2B block: inhibitors of human BAZ2B bromodomain | AID 504333 | AlphaScreen BAZ2B-H3K14Ac peptide displacement | Q9UIF8 | Potency, µM (series often up to 114 µM), for inactives: top-dose activity change, negative = inhibition, actives largely listed as inhibitors | 360,000 tested, 4.4% active; note: potency is the fitted concentration of half-maximal effect; % is set by controls: 0 for no effect and ±100 for the full control effect; nearly all actives have a fitted effect of over 60% in size
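Multi-concentration screen (max 110 uM) measuring displacement of acetylated histone H3 peptide from BAZ2B by AlphaScreen, using 50 nM protein, 50 nM peptide and 10 ug/mL streptavidin donor plus Ni-chelate acceptor beads.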
HP1b chromo inh: blocks HP1-beta chromodomain binding to methylated histone tails; Potency, µM (top dose mostly 114 µM), for the others: at the top dose activity change, negative = inhibition, usual class: inhibitors; 390,000 tested, 0.56% active; AlphaScreen HP1-beta / biotin-H3K9me3 peptide binding; P83916; note: potency is the fitted concentration of half-maximal effect; nearly all actives have a fitted effect of over 70% in size
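AlphaScreen: HP1-beta (50 nM) preformed 30 min with biotin-H3(1-18)K9me3 peptide (50 nM) in PBS pH 7.4, 0.01% Tween-20. Compound added for 30 min at RT, then streptavidin donor/nickel chelate acceptor beads (10 ug/mL) for 30 min.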
JMJD2A Tudor inh: JMJD2A Tudor domain (human) inhibition | O75164 | AlphaScreen JMJD2A-Tudor / H3K4me3 peptide binding | Potency, µM (titrated, usually from 114 µM), without a hit: at the top dose activity change, negative = inhibition, usual class: inhibitors | 390,000 tested, 4.4% active | AID 504339; note: potency is the fitted concentration of half-maximal effect; % is set by controls: 0 for no effect and ±100 for the full control effect; nearly all actives have a fitted effect of over 50% in size
PLK1 PBD block: inhibitors of human PLK1 polo-box domain binding | P53350 | Plk1 PBD binding of FITC phosphopeptide, fluorescence polarization | Potency, µM, for the others: max response, negative = inhibition, usual class: inhibitors | 360,000 tested, 2.8% active; note: potency is the fitted concentration of half-maximal effect; series mostly up to about 57 µM; % is set by controls: 0 for no effect and ±100 for the full control effect; nearly all actives have a fitted effect of over 65% in size
Target sequence (P53350 whole entry, looked up, the tested form may be a part): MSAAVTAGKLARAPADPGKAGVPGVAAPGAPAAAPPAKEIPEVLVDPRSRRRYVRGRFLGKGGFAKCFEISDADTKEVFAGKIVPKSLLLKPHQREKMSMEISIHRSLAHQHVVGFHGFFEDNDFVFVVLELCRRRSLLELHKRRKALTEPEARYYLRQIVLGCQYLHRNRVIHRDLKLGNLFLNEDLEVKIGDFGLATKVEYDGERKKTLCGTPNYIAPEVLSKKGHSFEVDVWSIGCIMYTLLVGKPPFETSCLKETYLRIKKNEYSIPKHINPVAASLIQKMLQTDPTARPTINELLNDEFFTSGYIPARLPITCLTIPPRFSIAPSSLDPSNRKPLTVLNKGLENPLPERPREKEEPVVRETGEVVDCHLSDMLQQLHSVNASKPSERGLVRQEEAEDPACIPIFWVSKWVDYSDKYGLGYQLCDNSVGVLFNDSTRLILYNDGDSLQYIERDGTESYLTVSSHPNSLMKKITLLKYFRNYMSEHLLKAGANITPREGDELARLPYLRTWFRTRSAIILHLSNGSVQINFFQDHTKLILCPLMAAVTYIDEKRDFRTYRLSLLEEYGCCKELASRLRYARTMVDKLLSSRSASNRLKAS
GCN5L2 inh: inhibitors of human GCN5L2 histone acetyltransferase. Potency, µM (titrated, usually from 58.9 µM), inactives show at the top dose activity change, negative = inhibition, hits mostly inhibitors. GCN5L2 HAT assay, ThioGlo1 CoA-SH fluorescence. Q92830. 390,000 tested, 0.21% active; note: potency is the fitted concentration of half-maximal effect; % is set by controls: 0 for no effect and ±100 for the full control effect
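Fluorescence readout, Ex340nm/Em540nm: ThioGlo1 (50uM final) reacts with free CoA thiol released as 20nM GCN5L2 acetylates H3(1-25) peptide (75uM) using acetyl-CoA (70uM). Compound and enzyme sat 15 min beforehand; 20 min room-temperature reaction.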
An asterisk follows results filed as active; ? = inconclusive; / = no result shown; [ ] = dose if it differs, or a comment. Only some compounds are listed: those with a hit (about 7% of all), similar ones and a draw of the others. Unless noted, calls come from the whole dose curve; as a rule, active = well fitted curve in the direction sought with a large enough effect; inconclusive = small, poorly fitted or top-dose-only effect, or another doubt; inactive = no such curve, though single readings can be large; an effect the other way counts as inactive or inconclusive.

SMILES | PI5P4K alpha inh | BAZ2B block | HP1b chromo inh | JMJD2A Tudor inh | PLK1 PBD block | GCN5L2 inh
Cc1cccc(NC(=O)CN2CCN(C(=O)CN3C(=O)NC4(CCCCC4C)C3=O)CC2)c1C (stereo not drawn) | 0 | / | 35% | 1% | 1% | /
CN1C(=O)NC2(O)C(=O)c3ccccc3C12O (stereo not drawn) | -51* | -1% | ? | ? | 2.7µM* | -4%
CN(C)c1ccc(CN(CC2CCCO2)C(=O)c2ccc(Br)cc2)cc1 (stereo not drawn) | / | 40µM* | ? | 50µM* | / | -18%
COc1ccc(Cl)cc1NC(=O)CN(C)C(=O)c1cc2c(s1)CCCC2 | 14 | -7% | 15% | -14% | -1% | -11%
C=C1C[C@@]23CC[C@H]4[C@@](C)(CCC[C@@]4(C)C(=O)O)[C@@H]2CC[C@]1(O)C3 | / | / | / | / | / | -6%
CC(C)n1cc(/C=N/Nc2ccc(C(=O)O)cc2)c2ccccc21 | 8 | -35% | 1% | -31% | ? | ?
Cn1cnc(S(=O)(=O)N2CCCC(C(=O)Nc3ccc(OC(F)(F)F)cc3)C2)c1 (stereo not drawn) | / | -4% | 25% | -4% | / | 30%
COC(=O)c1c(SC)nc2ccccc2c1OCc1ccccc1C | / | 211% | 139% | 139% | / | 5%
Cc1cc(Cl)cc(Cl)c1OCCCCN(C)C | 8 | -35% | ? | 45µM* | -19% | 0%
O=C(CN1C(=O)C2(SCC(=O)N2c2ccc(F)c(F)c2)c2ccccc21)Nc1ccccc1F (stereo not drawn) | / | 8%[57.1 µM] | 29% | -17% | / | 6%
CC1(CN2CCCC2)CCC(NC(=O)C(c2ccccc2)c2ccccc2)C(C)(C)O1 (stereo not drawn) | -12 | / | / | / | -3% | /
Cc1oc(=O)cc(OCc2ccccc2)c1C | -2 | / | 66% | -9% | -10% | 0%
O=[N+]([O-])c1ccc(/C=N/Nc2ccc3ccccc3c2)o1 | -6 | 8.9µM* | ? | 7.1µM* | -12% | -3%
COc1ccc(CCn2nc(C)c([N+](=O)[O-])c2C)cc1 | 2 | -1% | 37% | -2% | 0% | -4%
CCOC(=O)C1=C(C)N(C)C(=O)NC1c1cccc2ccccc12 (stereo not drawn) | -18 | 1% | 8% | ? | 11µM* | ?
COc1cccc(OCCCCCN2CCOCC2)c1 | / | -3% | 10% | -14% | -6% | -1%
COc1cccc(/C=N/NC(=O)c2cc(-c3ccccn3)nc3ccccc23)c1O | 3 | -30% | -6%[57 µM] | 56µM* | ? | -6%
Cc1cccc(/N=C/c2c(C)[nH]n(-c3ccccc3)c2=O)n1 | 2 | ? | 42% | -3%[11.4 µM] | -29% | -1%
O=C1NN(c2ccccc2)C(=O)/C1=C/c1coc2ccccc2c1=O | -64* | -24% | 8% | -27% | ? | -5%
CCOC(=O)C1Nc2ccc(Br)cc2C2C=CCC12 (stereo not drawn) | ? | 45µM* | ? | 40µM* | ? | -12%
C[C@H](NC(=O)c1nc[nH]c1C(=O)NCCCCCNC(=O)OC(C)(C)C)C(=O)OCc1ccccc1 | 5 | -5% | 58% | -22% | 1% | 6%
Cc1ccc(S(=O)(=O)N2CCC(C)CC2)c([N+](=O)[O-])c1 | -1 | -25% | ? | 1%[11.4 µM] | 24µM* | 18%
COCCN1C(=O)c2oc3ccc(C)cc3c(=O)c2C12C(=O)N(C)c1ccccc12 (stereo not drawn) | / | -8% | 40% | -14% | / | -7%
Cc1nn(Cc2ccccc2)c(C)c1/C=N/NC(=O)CNc1cccc(C(F)(F)F)c1 | 20 | -37% | 16% | -32% | 4% | -10%
Cc1cccc(C)c1NC(=O)CN(C)S(=O)(=O)c1ccc(-c2ccc(=O)[nH]n2)s1 | -11 | -13% | 34% | -11% | -12% | -25%
SMILES | PI5P4K alpha inh | BAZ2B block | HP1b chromo inh | JMJD2A Tudor inh | PLK1 PBD block | GCN5L2 inh
O=C(C=Cc1ccccc1)NCCNC(=O)C=Cc1ccccc1 | 1 | / | 28% | -3% | 4% | /
Cc1ccc(NC(=O)CCc2c(C)nn(-c3ccc(N4CCOCC4)nn3)c2C)cc1C | -16 | -19%[57.1 µM] | 11% | ? | 27µM* | -5%
COc1ccc(-c2[nH][nH]c(=O)c2NC(=O)c2ccccc2Br)cc1 | -9 | / | / | / | -11% | /
CCCCCCCCN1C(=O)[C@H](CC(=O)NCC23CC4CC(CC(C4)C2)C3)C[C@@]2(C(=O)OCC)CCCC=C12 | 5 | / | / | / | -12% | /
Cc1c(C)n(Cc2ccc(Cl)cc2)c2ccc(C(=O)NCCN3CCOCC3)cc12 | 3 | 45µM* | -8% | ? | -6% | -6%
CSc1nc(C)c(C(=O)C[n+]2ccccc2C)cc1C#N | -22 | 3% | 16% | -6%[11.4 µM] | 15µM* | -2%
CC(c1nnc(SCC(=O)Nc2cc([N+](=O)[O-])ccc2F)n1Cc1ccccc1)N(C)C (stereo not drawn) | 3 | -22% | 21% | -17% | -1% | -2%
Cc1cc(=O)oc2c3c(cc(OCC(=O)N4CCC(C(=O)O)CC4)c12)OC(C)(C)CC3 | 0 | -27% | 12% | -23% | -6% | 18µM*
CNc1cc(NS(=O)(=O)c2ccc(N)cc2)nc(NC)n1 | 0 | 50µM* | 19% | 89µM* | -13% | ?
COc1cccc(NC(=O)COc2coc(CN3CCc4ccccc4C3)cc2=O)c1 | -13 | -2% | 26% | -36% | -6% | -11%
O=C1N(Cc2cccc(Cl)c2)C[C@@H]2C[C@@H](c3ccccn3)N3CCC[C@@]123 | 0 | 79µM* | 18% | -25% | -16% | -1%
CSc1ccc(/C=N/N2CCN(C)CC2)cc1 | -3 | ? | -10% | ? | -13% | -5%
COc1ccc(/C=C2\SC(=S)N(CCCC(=O)N3CCCCC3CCO)C2=O)cc1 (stereo not drawn) | -6 | 7.9µM* | -24% | 35µM* | -9% | -23%
O=S(=O)(CCNC1CC1)NC1CCCCC1 | 3 | / | 31% | -3% | -12% | /
CCOCCc1nnc(NC(=O)c2cc(OC)c(OC)c(OC)c2)s1 | 6 | 0% | 20% | -22% | -12% | -5%
Cc1ccc(C)c(N(C(=O)CNC(=O)c2ccco2)C(C(=O)NC2CCCC2)c2ccncc2)c1 (stereo not drawn) | -9 | 2% | 18% | 10% | 11% | -5%
COc1ccc2nc(NN=C(C)c3ccccn3)cc(C)c2c1 | 14 | / | ? | 45µM* | -8% | /
COc1cc(S(=O)(=O)NCCc2c(C)[nH]c3ccccc23)c(C)cc1C | / | 35µM* | ? | 28µM* | / | -3%
CCCCNC(=O)C1C(c2ccc(C(F)(F)F)cc2)=Nc2ccccc2N1C(=O)c1ccc2nc(C)[nH]c2c1 (stereo not drawn) | 0 | / | / | / | 5% | /
CCCCN(CCCC)CCNC(=O)CSCc1ccc(C)cc1 | -8 | 50µM* | -32% | 6.3µM* | -17% | 2%
CCOc1cc(CNCc2ccccn2)cc(Cl)c1OCC | 3 | 50µM* | 19% | 56µM* | -8% | -4%
COc1cc2c(cc1OC)CN(c1nc(-c3cccnc3)nc3ccccc13)CC2 | 2 | 40µM* | -19% | ? | 4% | -8%
Cc1c(NC(=O)COC(=O)c2ccc(S(=O)(=O)N3CCOCC3)cc2)c(=O)n(-c2ccccc2)n1C | 8 | -15% | 15% | -8% | -1% | -4%

Assay outcomes (PubChem BioAssay)
